In PubChem BioAssay (NCATS):
Results filed as inconclusive are left out. A call without a number means that no potency is given here. Active and inactive are the calls of the source. Calls follow the shape of the dose curve; as a rule, active = well fitted activation curve with a large enough effect in the main read-out, with a control signal flat (not every such curve was filed as active); inconclusive = small, poorly fitted or top-dose-only effect, or effect the other way, or a change in a side signal; inactive = flat fitted curve, though single readings scatter.

Target: 3',5'-cyclic-AMP phosphodiesterase 4B (Homo sapiens) (UniProt Q07343)
Assay: qHTS Assay for Inhibitors of PDE-IV (AID 607)
Conditions: HEK293 ACTOne CNG channel cells, membrane potential fluorescence; series mostly up to 22.9 µM
Method in brief: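 HEK293 ACTOne cells with CNG channel (1000/well), endogenous PDE4; membrane potential dye, compounds up to 22.9 uM final. Fluorescence Ex 535/Em 590; RO 20-1724 (100 uM final) as reference.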

Sequence of 3',5'-cyclic-AMP phosphodiesterase 4B (Homo sapiens) (Q07343 whole entry, looked up): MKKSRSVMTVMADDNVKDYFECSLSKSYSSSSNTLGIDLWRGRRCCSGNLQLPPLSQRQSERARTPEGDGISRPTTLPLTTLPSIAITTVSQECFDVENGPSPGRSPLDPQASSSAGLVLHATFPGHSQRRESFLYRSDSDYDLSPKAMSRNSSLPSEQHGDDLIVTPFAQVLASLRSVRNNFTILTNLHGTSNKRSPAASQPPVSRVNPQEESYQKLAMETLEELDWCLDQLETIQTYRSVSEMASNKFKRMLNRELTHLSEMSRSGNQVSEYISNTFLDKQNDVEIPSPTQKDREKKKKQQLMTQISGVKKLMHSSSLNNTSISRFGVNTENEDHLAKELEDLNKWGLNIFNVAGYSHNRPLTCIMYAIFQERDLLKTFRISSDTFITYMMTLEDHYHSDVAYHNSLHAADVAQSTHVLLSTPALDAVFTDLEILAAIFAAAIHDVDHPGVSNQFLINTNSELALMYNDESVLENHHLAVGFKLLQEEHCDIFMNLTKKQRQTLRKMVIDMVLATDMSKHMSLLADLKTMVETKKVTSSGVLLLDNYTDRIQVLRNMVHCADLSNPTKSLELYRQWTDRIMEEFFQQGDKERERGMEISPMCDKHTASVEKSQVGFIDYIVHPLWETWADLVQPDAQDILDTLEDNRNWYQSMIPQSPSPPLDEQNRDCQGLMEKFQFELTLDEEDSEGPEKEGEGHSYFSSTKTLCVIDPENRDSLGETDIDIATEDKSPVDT

| SMILES | Potency |
| --- | --- |
| O=c1cc(-c2ccccc2)[nH]c2nc(Cl)ccc12 | inactive |
| NCCCCN=C(N)N | inactive |
| NC(=Nc1ccccc1)NC(=O)c1nc(Cl)c(N)nc1N | inactive |
| N=C(N)SCCN | inactive |
| COc1ccc(C(=O)NCc2cccnc2)cc1C(=O)NCc1cccnc1 | inactive |
| N=C(N)c1ccc(N)cc1 | inactive |
| NC(N)=NC(N)=Nc1cccc(Cl)c1 | inactive |
| S=C(S)N1CCCC1 | inactive |
| O=C(O)c1cc2cc(F)ccc2[nH]1 | inactive |
| CNCCNS(=O)(=O)c1cccc2cnccc12 | inactive |
| O=C(O)C1=CCCNC1 | inactive |
| NCCNS(=O)(=O)c1cccc2c(Cl)cccc12 | inactive |
| O=c1[nH]c2ccccc2c2ccccc12 | inactive |
| CCCCOC(=O)NS(=O)(=O)c1sc(CC(C)C)cc1-c1ccc(Cn2c(CC)nc3c(C)cc(C)nc32)cc1 | inactive |
| N#C/C(=C\c1ccc(O)c(O)c1)C(=O)NCCc1ccccc1 | inactive |
| N[C@H](C(=O)O)c1cc(O)cc(O)c1 | inactive |
| O=c1onc2n1-c1cc(Br)ccc1OC2 | inactive |
| O=C(O)C1CCNCC1 | inactive |
| O=C(O)Cc1ccc(O)c(O)c1 | inactive |

| SMILES | Potency |
| --- | --- |
| O=C1Cc2c([nH]c3ccc(Br)cc23)-c2ccccc2N1 | inactive |
| NC1(C(=O)O)CCCCC1 | inactive |
| O=C(O)C1=CCNCC1 | inactive |
| COc1cc(CNC(=O)CCCCCCC(C)C)ccc1O | inactive |
| O=C(O)C1=CCCN(CCON=C(c2ccccc2)c2ccccc2)C1 | inactive |
| COc1cc2c(CCNC(C)=O)c[nH]c2cc1O | inactive |
| COc1cc(CC(=O)O)ccc1O | inactive |
| NS(=O)(=O)c1cccc2c1c([N+](=O)[O-])cc1nc(O)c(O)nc12 | inactive |
| C=CCn1c(=O)c2c(nc(-c3ccc(S(=O)(=O)O)cc3)n2C)n(C)c1=O | inactive |
| CC(C)NC[C@H](O)COc1cccc2ccccc12 | inactive |
| CC(N)=O | inactive |
| CC(C)(CO)Cc1cc(C(C)(C)C)c(O)c(C(C)(C)C)c1 | inactive |
| Cc1nc2c(OCc3ccccc3)cccn2c1CC#N | inactive |
| COCc1nc2c([nH]1)c(=O)n(C)c(=O)n2CC(C)C | inactive |
| CCCn1c(=O)c2[nH]c(-c3ccc(S(=O)(=O)O)cc3)nc2n(CCC)c1=O | inactive |
| C[N+](C)(C)CC=O | inactive |
| Nc1ncnc2c1c(-c1ccc(Oc3ccccc3)cc1)cn2C1CCCC1 | inactive |
| COc1ccc(NC(=O)c2ccc(-c3ccc(-c4noc(C)n4)cc3C)cc2)cc1N1CCN(C)CC1 | inactive |
